Assay [1] is described as follows: Quantitative High-Throughput drug screen in 47 multiple myeloma cell lines against the NCATS MIPE library collection: PE2_PLB cell viability assay (AID 1919869). Also: nearly all actives have a fitted effect of over 35% in size. Also: potency is read from the fitted curve at half-maximal effect. The gist of the method: (§1)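 Viability after 48 h drug exposure was measured as ATP-dependent luminescence. Cells, 500 per well, sat at 37 °C under 5% CO2; DMSO wells set 100%, media-only wells 0%.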
A short description of assay [2]: Quantitative High-Throughput drug screen in 47 multiple myeloma cell lines against the NCATS MIPE library collection: PCM6_Riken cell viability assay (AID 1919870). Also: nearly all actives have a fitted effect of over 30% in size. Also: potency is read from the fitted curve at half-maximal effect. In outline: as §1
A short description of assay [3]: Quantitative High-Throughput drug screen in 47 multiple myeloma cell lines against the NCATS MIPE library collection: RPMI8226_ATCC cell viability assay (AID 1919871). Also: nearly all actives have a fitted effect of over 30% in size. Also: potency is read from the fitted curve at half-maximal effect. The gist of the method: as §1
Assay [4] can be described thus: Quantitative High-Throughput drug screen in 47 multiple myeloma cell lines against the NCATS MIPE library collection: OPM2_DSMZ cell viability assay (AID 1919872). Also: nearly all actives have a fitted effect of over 30% in size. Also: potency is read from the fitted curve at half-maximal effect. The gist of the method: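 Myeloma cell lines, 500 cells per well, exposed to MIPE 4.0 library compounds for 48 h at 37C, 5% CO2. Viability from ATP by CellTiter-Glo luminescence; normalised to DMSO (100%) and media-only (0%) wells.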

Assay [5] in a line: Quantitative High-Throughput drug screen in 47 multiple myeloma cell lines against the NCATS MIPE library collection: KMS11_JCRBsus cell viability assay (AID 1919873). Also: nearly all actives have a fitted effect of over 50% in size. Also: potency is read from the fitted curve at half-maximal effect. In outline:
as §1

Assay [6] is described as follows: qHTS for identification of novel therapeutic agents for treatment of microphthalmiaassociated transcription factor (MiT) renal cell carcinoma (RCC) (AID 1963991; calls by dose curve; also: potency is read from the fitted curve at half-maximal effect;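 as to z-score: curves scaled with 100% = DMSO viability and 0% = empty wells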). The conditions noted are these: CellTiter-Glo, 48 h; for z-score: stronger effect = lower value; for Potency: active = Z-AUC below -0.8 in all three lines. In outline: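 UOK109/UOK124/UOK145 (TFE3 fusions, three partners); 500 cells/well; MIPE v4.0, 1912 cpds, 11 conc.; 48 h, 37 C; CellTiter-Glo, 15 min RT; lum. Norm.: DMSO 100%, empty 0%.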
A general note: Quantitative high-throughput screening tests each substance at several concentrations.

The nature of assay [7]: Quantitative High-Throughput drug screen in 47 multiple myeloma cell lines against the NCATS MIPE library collection: KMS28BM_JCRB cell viability assay (AID 1919874). Also: potency is read from the fitted curve at half-maximal effect; nearly all actives have a fitted effect of over 35% in size. The gist of the method:
as §1

Assay [8] can be described thus: qHTS drug screen for cell cycle checkpoint inhibitors in PARPi-resistant BRCA-mutant ovarian cancer cell lines. (AID 1963452; calls by dose curve). The conditions noted are these: PEO1/OlaR viability, CellTiter-Glo luminescence, 96 h, stronger effect = lower value. The gist of the method: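 PEO1, PEO4 and PEO1/OlaR ovarian cancer cells, 600 per well, exposed 96 h at 37C to a dilution series. Viability read by CellTiter-Glo luminescence, normalized to DMSO and empty wells; activity summarized as Z-AUC.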

Where [9] appears, read: TFE3-RCC UOK109 viability, measured here: UOK109 Z-AUC.
Where [10] appears, read: TFE3-RCC viability, measured here: UOK124 Z-AUC.
The mark [11] stands for this setting: TFE3-RCC viability, measured here: UOK145 Z-AUC.
Where [12] appears, read: measured here: PEO1 parental Z-AUC.

Each structure is given as a SMILES string. Records with an inconclusive call do not appear. The source made the active and inactive calls. Unless noted, calls follow the shape of the dose curve; as a rule, active = well fitted cell-killing curve with a large enough effect; inconclusive = small, poorly fitted or top-dose-only effect, or effect the other way; inactive = no such curve, though single readings can be large or run the other way.

This note sets out measurements from PubChem BioAssay (NCATS).

As for `CCOc1ccccc1OCCNC(C)Cc1ccc(OC)c(S(N)(=O)=O)c1` (stereo not given), the Potency entry in assay [1], in assay [2], in assay [3], in assay [4] and in assay [5] was “inactive” throughout. Besides, the z-score in assay [6] (setting [9]) is -0.0547; in assay [6] (setting [10]), 0.341; in assay [6] (setting [11]), 2.03.

Regarding `Cc1[nH]c2ccccc2c1CCNCc1ccc(C=CC(=O)NO)cc1`, the Potency in assay [1] is 0.0935 µM (active); in assay [2], 0.0662 µM (active); in assay [3], 0.118 µM (active); in assay [4] it was 0.0935 µM (active); in assay [5] it was 0.0662 µM (active); in assay [7], 0.0526 µM (active). Moreover, the Potency in assay [6] (TFE3-RCC UOK109 viability) was 0.418 µM (active). Further, the z-score in assay [6] (setting [9]) was -1.86; in assay [6] (setting [10]) it was -3.24; in assay [6] (setting [11]), -1.46.

`CC1(O)CC(c2nc(-c3ccc4ccc(-c5ccccc5)nc4c3)c3c(N)nccn23)C1` (stereo not given): the Potency was 1.66 µM (active) in assay [1]; 14.8 µM (active) in assay [2]; 0.235 µM (active) in assay [3]; 18.7 µM (active) in assay [4]; 0.187 µM (active) in assay [5]. The values for the Z-AUC in assay [8], in assay [8] (setting [12]) and in assay [8] (measured here: PEO4 Z-AUC) were -2.04 (inactive), -0.993 and -1.72, respectively.

As for `CC(C)c1noc(N2CCC(COc3ccc(-c4ccc(S(C)(=O)=O)cc4)nc3)CC2)n1`, the Potency result in assay [1] and in assay [4] was “inactive” each time. Moreover, the Potency in assay [2] is 4.69 µM (active); in assay [3] it was 7.43 µM (active); in assay [5], 1.18 µM (active). Moreover, the Z-AUC in assay [8] was -0.00574 (inactive); in assay [8] (setting [12]), -0.198; in assay [8] (measured here: PEO4 Z-AUC), 1.01. Also, the values for the z-score in assay [6] (setting [9]), in assay [6] (setting [10]) and in assay [6] (setting [11]) were 0.525, 0.308 and 0.324, respectively.

In the case of `NC(=O)c1c(OCc2c(F)cc(Br)cc2F)nsc1NC(=O)NCCCCN1CCCC1`, the Potency in assay [1] was 23.5 µM (active); in assay [2], 10.5 µM (active); in assay [3] it was 23.5 µM (active); in assay [4], 20.9 µM (active); in assay [5] it was 20.9 µM (active). The results for the Z-AUC in assay [8], in assay [8] (setting [12]) and in assay [8] (measured here: PEO4 Z-AUC) were 0.49 (inactive), 0.803 and 0.754, respectively.

Regarding `Cc1cc(CN2CCN(c3c(Br)cnc4nc(-c5ccc(N6CCN(C)CC6)cc5)[nH]c34)CC2)no1`, the Potency in assay [1] is 6.62 µM (active); in assay [2], 3.32 µM (active); in assay [3], 29.6 µM (active); in assay [5] it was 1.05 µM (active); in assay [7], 2.96 µM (active). Also, the values for the Z-AUC in assay [8], in assay [8] (setting [12]) and in assay [8] (measured here: PEO4 Z-AUC) were 0.133 (inactive), 0.0389 and -0.2, respectively.

Take `Cc1cc(C(=O)N2CCN(c3cccc(Cl)c3)CC2)n(-c2ccccc2)n1`: the Potency in assay [1] is 3.72 µM (active); in assay [2], 9.35 µM (active); in assay [3], 5.9 µM (active); in assay [5], 0.148 µM (active); in assay [7] it was 0.132 µM (active). For the same compound, the Z-AUC is -1.51 (inactive) in assay [8], -1.82 in assay [8] (setting [12]) and -1.79 in assay [8] (measured here: PEO4 Z-AUC).

Take `Cc1ccc(C(=O)Nc2cccc(C(F)(F)F)c2)cc1-c1ccc2nc(NCCN3CCOCC3)ncc2c1`: the Potency in assay [1] was 4.69 µM (active); in assay [2] it was 5.9 µM (active); in assay [3] it was 5.9 µM (active); in assay [5] it was 2.96 µM (active); in assay [7], 18.7 µM (active). In addition, the Z-AUC in assay [8] is 0.224 (inactive); in assay [8] (setting [12]), -0.409; in assay [8] (measured here: PEO4 Z-AUC) it was -0.0261.

As for `COc1cc2ncnc(Nc3ccc(F)c(Cl)c3)c2cc1NC(=O)C=CCN1CCCCC1`, the Potency in assay [1] is 6.62 µM (active); in assay [2] it was 3.32 µM (active); in assay [3], 18.7 µM (active); in assay [5] it was 8.33 µM (active); in assay [7], 6.62 µM (active).

On to `O=C(Nc1nc2cccc(-c3ccc(CN4CCS(=O)(=O)CC4)cc3)n2n1)C1CC1`, for which the Potency in assay [1] is 16.6 µM (active); in assay [2], 16.6 µM (active); in assay [3], 18.7 µM (active); in assay [5], 13.2 µM (active); in assay [7], 14.8 µM (active). In addition, the results for the Z-AUC in assay [8], in assay [8] (setting [12]) and in assay [8] (measured here: PEO4 Z-AUC) were 0.985 (inactive), 0.544 and 0.638, respectively.

For `CC(=O)Nc1sc2c(c1-c1nc3ccccc3s1)CNC2`, the Potency in assay [1] is 20.9 µM (active); in assay [2], 14.8 µM (active); in assay [3], 14.8 µM (active); in assay [5], 13.2 µM (active); in assay [7], 14.8 µM (active).

For the compound `c1cc(-c2cnn3cc(-c4ccc(OCCN5CCCCC5)cc4)cnc23)ccn1`, the Potency is 3.32 µM (active) in assay [1], 1.87 µM (active) in assay [2], 16.6 µM (active) in assay [3] and 20.9 µM (active) in assay [4]. Moreover, the Z-AUC in assay [8] is 0.293 (inactive); in assay [8] (setting [12]) it was 0.413; in assay [8] (measured here: PEO4 Z-AUC) it was 0.377.

On to `O=C(C=Cc1cccnc1)NCCCCC1CCN(C(=O)c2ccccc2)CC1`, for which the Potency in assay [1] is 0.0132 µM (active); in assay [2], 0.0264 µM (active); in assay [3], 0.0935 µM (active); in assay [5], 0.0148 µM (active); in assay [7], 0.0833 µM (active).

With `Cc1cc(Nc2cc(N3CCN(C)CC3)nc(C=Cc3ccccc3)n2)n[nH]1`, the Potency was 13.6 µM (active) in assay [1]; 30.3 µM (active) in assay [2]; 13.6 µM (active) in assay [3]; 1.21 µM (active) in assay [5]; 13.6 µM (active) in assay [7].

In the case of `CC(=O)c1c(C)c2cnc(Nc3ccc(N4CCNCC4)cn3)nc2n(C2CCCC2)c1=O`, the Potency was 18.7 µM (active) in assay [1]; 5.9 µM (active) in assay [2]; 2.09 µM (active) in assay [3]; 20.9 µM (active) in assay [5]; 23.5 µM (active) in assay [7].

As to `CCOc1cc2ncc(C#N)c(Nc3ccc(F)c(Cl)c3)c2cc1NC(=O)C=CCN(C)C`, the Potency in assay [1] is 5.9 µM (active); in assay [2], 1.66 µM (active); in assay [3], 10.5 µM (active); in assay [5], 2.64 µM (active); in assay [7], 3.32 µM (active).

In the case of `Cn1c2ccccc2c2c3c(c4c5ccccc5n(CCC#N)c4c21)CNC3=O`, the Potency is 1.87 µM (active) in assay [1]; 1.87 µM (active) in assay [2]; 20.9 µM (active) in assay [3]; 11.8 µM (active) in assay [4]; 7.43 µM (active) in assay [6] (TFE3-RCC UOK109 viability). For the same compound, the Z-AUC in assay [8] is -0.442 (inactive); in assay [8] (setting [12]) it was -1.02; in assay [8] (measured here: PEO4 Z-AUC), -1.08. Besides, the z-score in assay [6] (setting [9]) was -0.993; in assay [6] (setting [10]), -2.34; in assay [6] (setting [11]), -1.2.

Regarding `CCCNC(=O)Nc1ccc(Oc2ncnc3cc(OC)c(OC)cc23)cc1Cl`, the Potency result in assay [1], in assay [2] and in assay [4] was “inactive” throughout. In assay [3], the Potency was 0.935 µM (active). Moreover, the Z-AUC was -0.498 (inactive) in assay [8], -0.00236 in assay [8] (setting [12]) and -0.53 in assay [8] (measured here: PEO4 Z-AUC). The z-score in assay [6] (setting [9]) is 0.0793; in assay [6] (setting [10]), -1.33; in assay [6] (setting [11]), -0.496.

Regarding `C=C1C(=CC=C2CCCC3(C)[C@@H]([C@H](C)C=CC=CC(O)(CC)CC)CC[C@@H]23)C[C@@H](O)C[C@@H]1O` (stereo not given in full), the Potency in assay [1] is 23.5 µM (active); in assay [2], 33.2 µM (active); in assay [3], 26.4 µM (active); in assay [5] it was 23.5 µM (active); in assay [7] it was 20.9 µM (active).

Consider `CCN(CC)CCNC(=O)c1ccc2nc(-c3ccccc3)c(-c3ccc(CN4CCC(n5c(=O)[nH]c6ccccc65)CC4)cc3)nc2c1`, for which the Potency in assay [1] is 1.05 µM (active); in assay [2], 0.332 µM (active); in assay [3] it was 20.9 µM (active); in assay [5], 2.35 µM (active); in assay [7] it was 16.6 µM (active).
